In PubChem BioAssay (NCATS):
Inconclusive results are not listed. Activity calls are given as the source filed them. The call rests on the fitted dose curve; in most records, active means well fitted cell-killing curve with a large enough effect; inconclusive means small, poorly fitted or top-dose-only effect, or effect the other way; inactive means no such curve, though single readings can be large or run the other way.

test: Quantitative High-Throughput drug screen in 47 multiple myeloma cell lines against the NCATS MIPE library collection: OCIMY1_PLB cell viability assay (AID 1918979); details: OCI-MY1 myeloma viability, CellTiter-Glo ATP, 48 h; series mostly up to 45.8 µM; viability: at the top concentration; further: nearly all actives have a fitted effect of over 35% in size
Excerpt: PI: Beverly A. Mock Ph.D.
Laboratory of Cancer Biology and Genetics,
Center for Cancer Research, National Cancer Institute,
National Institute of Health, Bethesda, Maryland
Drug resistance and disease progression are common in multiple myeloma (MM) patients, underscoring the need for new therapeutic combinations. […] We hypothesized that effective combinations would reduce MYC expression and enhance p16 activity. […] These preclinical data identify potentially useful drug combinations for evaluation in drug-resistant MM and reveal potential mechanisms of combined drug sensitivity.
Described herein is the primary MIPE qHTS used to cherrypick compounds. Validated compounds were then further tested for potential synergistic activiy.
[1] Peat TJ, Gaikwad SM, Dubois W, Gyabaah-Kessie N, Zhang S, Gorjifard S, Phyo Z, Andres M, Hughitt VK, Simpson RM, Miller MA, Girvin AT, Taylor A, Williams D, D'Antonio N, Zhang Y, Rajagopalan A, Flietner E, Wilson K, Zhang X, Shinn P, Klumpp-Thomas C, McKnight C, Itkin Z, Chen L, Kazandijian D, Zhang J, Michalowski AM, Simmons JK, Keats J, Thomas CJ, Mock BA. Drug combinations identified by high-throughput screening promote cell cycle transition and upregulate Smad pathways in myeloma. Cancer Lett. 2023 Aug 1;568:216284. doi: 10.1016/j.canlet.2023.216284. Epub 2023 Jun 24. PMID: 37356470; PMCID: PMC10408729.
SEQUENCE No. (e.g., 1, 2, 3, etc.); […] (e.g., Cells, Incubation, Reagent, etc.); VALUE and DESCRIPTION.
1; Cells; 5 uL; white, solid bottom 1536-well Greiner assay plate.
2; Compounds; 23 nL; Kalypsis pin tool (Wako USA) equipped with a 1536-well pin head to transfer to the assay plates.
3; Incubation; 48 hours; 37C incubation.
4; Reagent;5uL; CellTiter Glo (Promega).
5; Detector; 425V; Luminescence; Viewlux PerkinElmer.
NOTES (numbers refer to Sequence numbers above)
1. The cell-based screening methods employed in this study were like those previously published. Briefly, the corresponding myeloma cell lines were screened in 1,536-well plates with 500 cells, 5-uL per well for inhibition of cell viability (assessed by measuring ATP levels with CellTiterGlo).
2. NCATS MIPE 4.0 library of approved and investigational drugs were added using the Kalypsis pin tool. Wells treated with DMSO only for 100% viability and media only for 0% viability were used as controls.
3. The assay plates were covered and incubated for 48 hours in a 37C, 5% CO2 incubator with controlled humidity.
4. After 48 hours, CellTilter-GloTM luminescent substrate mix (Promega) reagent was added to the assay plate and plates we incubated for 5 min at room temperature.
5. Signal was measured as median relative luminescence units on a ViewLux (PerkinElmer) multiplate reader.
[1] Heske CM, Davis MI, Baumgart JT, Wilson K, Gormally MV, Chen L, Zhang X, Ceribelli M, Duveau DY, Guha R, Ferrer M, Arnaldez FI, Ji J, Tran HL, Zhang Y, Mendoza A, Helman LJ, Thomas CJ. Matrix Screen Identifies Synergistic Combination of PARP Inhibitors and Nicotinamide Phosphoribosyltransferase (NAMPT) Inhibitors in Ewing Sarcoma. Clin Cancer Res. 2017 Dec 1;23(23):7301-7311. doi: 10.1158/1078-0432.CCR-17-1121. Epub 2017 Sep 12. PMID: 28899971; PMCID: PMC6636827.
Potency means the concentration at half of the fitted maximal effect.

Structure (SMILES) | Potency | viability
Cc1[nH]c(C=C2C(=O)Nc3ccc(S(=O)(=O)Cc4c(Cl)cccc4Cl)cc32)c(C)c1C(=O)N1CCC[C@H]1CN1CCCC1 | 26.4 µM (active) | 
Cc1ccccc1C(C(=O)NC1CCCCC1)N(C(=O)Cn1ccnc1C)c1cccc(F)c1 (stereo not given) |  | 103% (inactive)
CC(C)OC(=O)C(C)(C)Oc1ccc(C(=O)c2ccc(Cl)cc2)cc1 |  | 93.8% (inactive)
N#C[C@H]1C[C@H]2C[C@@H]2N1C(=O)[C@@H](N)C12CC3CC(CC(O)(C3)C1)C2 |  | 101% (inactive)
Cc1c[nH]c(C=C2C(=O)Nc3ccccc32)c1CCC(=O)O |  | 81.1% (inactive)
COC1CCC(N(C(=O)C2CCC(C)CC2)c2cc(C3=CCCCC3)sc2C(=O)O)CC1 (stereo not given) |  | 116% (inactive)
NS(=O)(=O)c1cccc2c1C(=O)c1cccc(O)c1C2=O | 1.18 µM (active) | 
CC[C@]1(O)C[C@@H]2CN(CCc3c([nH]c4ccccc34)[C@@](C(=O)OC)(c3cc4c(cc3OC)N(C=O)[C@@H]3C45CCN4CC=C[C@](CC)([C@H]45)[C@@H](OC(C)=O)[C@]3(O)C(=O)OC)C2)C1 (stereo not given in full) | 26.4 µM (active) | 
COc1ccc(-c2coc3cc(O)cc(O)c3c2=O)cc1 |  | 95.7% (inactive)
O=c1c(O)c(-c2ccc(O)cc2)oc2cc(O)cc(O)c12 |  | 118% (inactive)
CCCCCCCCCCCC1=C(O)C(=O)C=C(O)C1=O |  | 78.8% (inactive)
O=C1NC(=O)C(=Cc2cccc(C(F)(F)F)c2)S1 |  | 99.9% (inactive)
c1cc(-c2sc(-c3ccncc3)c(-c3ccncc3)c2-c2ccncc2)ccn1 |  | 114% (inactive)
O=c1c(-c2ccc(O)cc2)coc2cc(OC3O[C@H](CO)[C@H](O)[C@H](O)[C@H]3O)cc(O)c12 (stereo not given in full) |  | 95.2% (inactive)
COc1ccc(Cc2ccc(NC(N)=O)cc2)cc1-c1cccc(Cl)c1 |  | 123% (inactive)
CC(C)C(=O)Oc1ccc(CO)cc1[C@H](CCN(C(C)C)C(C)C)c1ccccc1 |  | 96.1% (inactive)
Cn1c(N2CCCCS2(=O)=O)nc(C(=O)NCc2ccc(F)cc2)c(O)c1=O |  | 92.3% (inactive)
Cc1cnc(C(=O)O)c[n+]1[O-] |  | 102% (inactive)
CC(C)(C)Cn1c(N)nc2ccc(-c3[nH]c(C(C)(C)C)nc3-c3ccc(F)cc3)nc21 | 16.6 µM (active) | 
Cc1ccc(C(=O)Nc2cccc(C(F)(F)F)c2)cc1Nc1nc(-c2cccnc2)nc2c1cnn2C | 16.6 µM (active) | 

Structure (SMILES) | Potency | viability
COc1ccc2cc(-c3nc(-c4ccc(S(C)=O)cc4)[nH]c3-c3ccncc3)ccc2c1 (stereo not given) |  | 96% (inactive)
CC(C)(C)NC(=O)Nc1cccc(Nc2ncc(F)c(NC(C)(C)CO)n2)c1 |  | 105% (inactive)
O=c1cc(-c2cccc3c2Sc2ccccc2S3)oc(N2CCOCC2)c1 |  | 75.6% (inactive)
NC(=O)[C@@H](CCC(F)(F)F)N(Cc1ccc(-c2ncon2)cc1F)S(=O)(=O)c1ccc(Cl)cc1 |  | 114% (inactive)
CN(C)Cc1ccc(-c2nc3cccc4c3n2CCNC4=O)cc1 |  | 88.3% (inactive)
CC1(C)S[C@H]2[C@H](NC(=O)[C@@H](N)c3ccc(O)cc3)C(=O)N2[C@@H]1C(=O)O |  | 94.2% (inactive)
CN1C[C@H]2c3ccccc3Oc3ccc(Cl)cc3[C@@H]2C1 |  | 96.4% (inactive)
CC1(C)CCC[C@@]2(C)[C@@H]1CC[C@@]1(C)OC(=O)C[C@H]21 |  | 111% (inactive)
Cn1cc(C=C2C(=O)Nc3cccnc32)c2ccccc21 |  | 104% (inactive)
O=c1cc(-c2ccccc2)oc2cc(O)cc(O)c12 |  | 112% (inactive)
COc1cc2nc(-c3ccc(N4CCN(C)CC4)cc3)nc(NCCN3CCOCC3)c2cc1OC | 0.148 µM (active) | 
O=C(O)C=Cc1ccc(O)c(O)c1 | 10.5 µM (active) | 
CN(C)c1cc(NC(=O)CNC(C)(C)C)c(O)c2c1C[C@@H]1C[C@H]3[C@H](N(C)C)C(=O)C(C(N)=O)=C(O)[C@@]3(O)C(=O)C1=C2O |  | 104% (inactive)
O=C(Nc1ccccc1-c1cn2c(CN3CCNCC3)csc2n1)c1cnc2ccccc2n1 | 16.6 µM (active) | 
COc1cc2ncnc(-n3nc(-c4ccccn4)nc3N)c2cc1OC |  | 71.8% (inactive)
CC1CCC(C(=O)N(c2cc(C#CC(C)(C)C)sc2C(=O)O)C2CCC(O)CC2)CC1 (stereo not given) |  | 110% (inactive)
CC(C)=CC[C@@H](O)C1=CC(=O)c2c(O)ccc(O)c2C1=O | 1.18 µM (active) | 
CO[C@H]1C=CO[C@@]2(C)Oc3c(C)c(O)c4c(O)c(c5c(c4c3C2=O)NC2(CCN(CC(C)C)CC2)N=5)=NC(=O)C(C)=CC=C[C@H](C)[C@H](O)[C@@H](C)[C@@H](O)[C@@H](C)[C@H](OC(C)=O)[C@H]1C |  | 89.2% (inactive)
NC1=N[C@@]2(c3cc(NC(=O)c4ccc(F)cn4)ccc3F)COC[C@@H]2CS1 |  | 114% (inactive)
CC=CC[C@@H](C)C(=O)[C@H]1C(=O)N[C@@H](C(C)C)C(=O)N(C)CC(=O)N(C)[C@@H](CC(C)C)C(=O)N[C@@H](C(C)C)C(=O)N(C)[C@@H](CC(C)C)C(=O)N[C@@H](C)C(=O)N[C@H](C)C(=O)N(C)[C@@H](CC(C)C)C(=O)N(C)[C@@H](CC(C)C)C(=O)N(C)[C@@H](C(C)C)C(=O)N1C |  | 98.9% (inactive)
